# Sm TGR block: inhibitors of Schistosoma mansoni thioredoxin glutathione reductase; Q962Y6; AID 485364; actives 3% (n = 360,000); Potency, µM (series often up to 114 µM), inactives show at the top dose activity change, negative = inhibition, actives largely listed as inhibitors; purified TGR, DTNB reduction, TNB absorbance 405 nm; active means well fitted inhibition curve with a large enough effect; inconclusive means small, poorly fitted or top-dose-only effect; inactive means no such curve, though single readings can be large or run the other way; further: potency means the concentration at half of the fitted maximal effect; on the % scale 0 is the no-effect control and ±100 the full control effect; nearly all actives have a fitted effect of over 60% in size
#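 TGR 20 nM + NADPH 100 uM (dispensed conc.), cpd preinc 15 min RT; start with NADPH (500 uM addition) then DTNB (15 mM addition). Kinetic TNB absorbance, 405 nm filter. Four-parameter Hill fit across titration.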
# FMDV antiviral: antivirals against foot and mouth disease virus; FMDV antiviral cell-based qHTS; Potency, µM (top dose mostly 57.9 µM), inactives show at the highest dose activity change, negative = inhibition, most hits filed as inhibitors; actives 1.2% (n = 410,000); AID 1159524; calls by dose curve; tested in HEK293T cells; further: read-out not given here; potency means the concentration at half of the fitted maximal effect; on the % scale 0 is the no-effect control and ±100 the full control effect; nearly all actives have a fitted effect of over 45% in size
# Cycloheximide cs: counter-screen hit for Shiga toxin inhibitors, cycloheximide; cell reporter, cycloheximide protein synthesis inhibition counterscreen; max response, %; actives 12% (n = 300,000); in the data active means max response mostly above about 13%, no sharp cut-off; inactive means mostly below about 14%; further: read at 38.3 µM for the half of the compounds with a filed dose; 0% is about no effect
# Shiga inhibitor: inhibitors of Shiga toxin in Vero cells; Vero cells, Shiga toxin protein synthesis inhibition reporter; inhibition, % at 38.7 µM; actives 9.2% (n = 290,000); AID 2315; in the data active means inhibition mostly above about 28%, no sharp cut-off; inactive means mostly below about 43%; further: 0% is about no effect
# Starred values were filed as active, the others as inactive; ? = inconclusive; . = not tested or not shown; + = active, no number; [ ] = remark or other dose. Rows were chosen to be rich in hits. Some 12% of all compounds tested hit in one or more screens of this group.
SMILES,Sm TGR block,FMDV antiviral,Cycloheximide cs,Shiga inhibitor
Cc1nc2cc(C(=O)O)ccc2s1,-3.3%,52.9%,44.4*,132.7*
O=C(/C=C/c1ccc2c(c1)OCO2)c1ccco1,-26.4%,29.2%,16.6*,29.4*
O=C(O)c1cccc(-c2ccc(/C=N/Nc3nn[nH]n3)o2)c1,2.0%,53.6%,9.5,9.8
Cc1ccc(N(Cc2cccs2)C(=O)C(C)Oc2ccc(Cl)c(C)c2)cc1 (centres undefined),-1.3%,?,.,.
Cc1ccccc1CNCc1c(C(=O)O)c(C)n(Cc2ccc(F)cc2Cl)c1C,5.0%,-21.2%,.,.
Cc1cc(NC(=O)c2cc([N+](=O)[O-])ccc2Cl)no1,-28.3%,?,-1.6,-9.3
Cc1ccc(NC(=O)CSc2nnc(-c3ccco3)c(-c3ccco3)n2)cc1,?,-5.2%,15.2,0.6
CCCc1cc(-c2n[nH]c(C(=O)OCC)c2-c2cscn2)c(O)cc1O,3.2%,35.5µM*,-2.9,-11.1
CCC(Sc1nc(-c2ccccc2)[nH]c1S(=O)(=O)c1ccc(C)cc1)C(=O)O (centres undefined),?,0.3%,.,.
CC1CCc2c(sc3nc(CSc4ncn[nH]4)[nH]c(=O)c23)C1 (centres undefined),-9.1%,2.5%,-0.9,12.1
COc1ccc(-c2nc(CSc3nncn4c3cc3oc(C)cc34)c(C)o2)cc1,1.5%,-4.4%,.,.
Cc1ccc(NC(=O)NC2CCCCC2)cc1Cl,-3.3%,66.6%,34.2*,59.5*
CC(C)CC(=O)Nc1ccc(C(=O)Nc2cccc(O)c2)cc1,13.9%,27.6%,32.3*,73.5*
O=C(/C(=C/c1ccc(Cl)cc1)c1nc2ccccc2[nH]1)c1cccs1,?,?,62.2*,47.4
O=C(Nc1cc(Cl)ccc1Cl)c1noc2c1CCCC2,4.1%,-23.0%,1.5,-1.6
O=C(COc1ccccc1)Nc1ccc2nc(SCCOc3ccccc3)sc2c1,1.5%,-20.6%,.,.
CC1CCN(c2ccc(-c3nc(-c4ccccc4)no3)cc2[N+](=O)[O-])CC1,-12.4%,4.5%,43.8*,82.3*
Cc1cccc(-c2noc(-c3ccccc3C(=O)NCc3ccco3)n2)c1,22.4µM*,37.9%,74.6*,124.6
COc1ccc(OC)c(NC(=O)c2cc3c(=O)oc4ccccc4c3s2)c1,3.8%,-4.6%,.,.
COc1ccc(/C=C/C(=O)Nc2sc3c(c2C(N)=O)CCC(C)C3)cc1OC (centres undefined),-2.1%,5.6%,.,.
O=C(c1ccco1)n1nc(-c2ccco2)nc1SCc1ccccc1,-5.3%,36.5%,19.5*,42.5
O=C(Nc1ccc2c(c1)OCCO2)c1cc2ccccc2o1,1.1%,-35.0%,23.7*,87.6*
CCOC(=O)N1CCN(C(=O)CCSc2ccc(C)cc2)CC1,1.1%,1.3%,8.6*,+
O=C(Nc1c(F)cc(F)cc1Br)c1cc(-c2ccccc2)on1,-22.1%,30.8%,15.9*,.
CCCSc1nc2sc3c(c2c(=O)n1-c1ccccc1)CCC(C)C3 (centres undefined),1.2%,-1.0%,.,.
SMILES,Sm TGR block,FMDV antiviral,Cycloheximide cs,Shiga inhibitor
CCCc1nc(-c2ccc(-c3ccc(F)cc3)cc2)no1,1.9%[11.4 µM],26.8%,17.9*,28.7
CCCCNC(=O)c1nn(-c2ccc(C)cc2)c(=O)c2c1c1ccccc1n2C,12.4%,-17.3%,.,.
CCS(=O)(=O)Nc1ccc(-c2cn3ccsc3n2)cc1,2.5%,31.3%,.,.
O=C(Nc1scc(-c2ccccc2)c1C(=O)O)c1ccco1,?,23.0%,30.9*,62.9*
COCCNC(=S)N/N=C(\C)c1ccc(O)cc1,-25.2%,-8.5%,2.0,-3.2
COc1ccc(OC)c(C2c3c(-c4ccc(Br)cc4)n[nH]c3C(=O)N2c2ccc(Cl)cc2)c1 (centres undefined),8.1%,-24.0%,.,.
N/C(=N\OC(=O)Cc1ccccc1)c1ccc(Br)cc1,9.0%,33.3%,53.2*,104.0*
CCOC(=O)C1CCCN(C(=O)c2ccc(CS(=O)(=O)c3ccc(C)cc3)o2)C1 (centres undefined),20µM*,-28.5%,-5.5,-15.3
CCC1CCCCN1C(=O)CCc1nnc(C2CCCCC2)o1 (centres undefined),-1.4%,14.5%,47.0*,66.2*
Cc1cc(Cl)ccc1OCCCC(=O)N1CCN(S(=O)(=O)c2ccccc2)CC1,1.7%,-20.8%,.,.
Cc1cccc(N(C)C(=O)c2cc3cc4ccc(C)cc4nc3o2)c1,2.1%,35.1%,38.6*,+
CN(C)Cc1ccccc1Sc1ccccc1Br,5.2%,-10.0%,-4.2,-1.5

# Screens from PubChem BioAssay.
